Laboratory results reported in PubChem BioAssay (NCATS).
Results filed as inconclusive are left out. The source made the active and inactive calls. Unless noted, calls follow the shape of the dose curve; as a rule, active = well fitted curve in the direction sought with a large enough effect; inconclusive = small, poorly fitted or top-dose-only effect, or another doubt; inactive = no such curve, though single readings can be large; an effect the other way counts as inactive or inconclusive.

Legend:
[1] = qHTS of pediatric cancer cell lines to identify multiple opportunities for drug repurposing: Primary screen for TC32 cells (AID 1347089); also: nearly all actives have a fitted effect of over 60% in size; also: potency is read from the fitted curve at half-maximal effect; as to activity change, negative = cytotoxic: % is scaled to controls: 0 for no effect and ±100 for the full control effect
Summary of the method: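 Luminescent CellTiter-Glo read-out of metabolically active TC32 cells after 48 h compound exposure. Primary: MIPE 11-point, 0.78 nM–46 µM; NPC 8-point, 0.59 nM–46 µM. Confirmatory: 11-point dilutions.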

[2] = qHTS of pediatric cancer cell lines to identify multiple opportunities for drug repurposing: Primary screen for DAOY cells (AID 1347090); also: nearly all actives have a fitted effect of over 55% in size; also: potency is read from the fitted curve at half-maximal effect;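 as to activity change, negative = cytotoxic: series mostly up to about 46 µM; plate controls were DMSO for no effect and bortezomib for full effect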
Summary of the method: (§1)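 Viability measured as metabolically active cells via CellTiter-Glo luminescence following 48 hours of compound exposure, 11-point dilutions in confirmatory testing. 500-1,000 cells/well plated 5 hours before dosing; controls were DMSO and 2.3 µM bortezomib.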

[3] = qHTS of pediatric cancer cell lines to identify multiple opportunities for drug repurposing: Primary screen for SJ-GBM2 cells (AID 1347091); also: potency is read from the fitted curve at half-maximal effect;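 as to activity change, negative = cytotoxic: plate controls were DMSO neutral control for no effect and bortezomib for full effect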
Summary of the method: as §1

[4] = qHTS of pediatric cancer cell lines to identify multiple opportunities for drug repurposing: Primary screen for A673 cells (AID 1347092); also: nearly all actives have a fitted effect of over 45% in size; also: potency is read from the fitted curve at half-maximal effect; as to activity change, negative = cytotoxic: % is scaled to controls: 0 for no effect and ±100 for the full control effect
Summary of the method: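 A673 cells (500-1,000 cells/well in growth media) were pre-incubated 5 h at 37 degrees C, then exposed to compounds for 48 h. Viability was read as CellTiter-Glo luminescence; concentration-response curves came directly from the primary screen.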

[5] = qHTS of pediatric cancer cell lines to identify multiple opportunities for drug repurposing: Primary screen for SK-N-MC cells (AID 1347093); also: potency is read from the fitted curve at half-maximal effect;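 as to activity change, negative = cytotoxic: series mostly up to about 46 µM; plate controls were DMSO neutral control for no effect and bortezomib for full effect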
Summary of the method: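 Metabolically active cells were quantified by ATP-dependent luminescence (CellTiter-Glo, 15 min at room temperature) following 48 h treatment. Cells had been plated at 500-1,000 per well and settled for 5 h beforehand.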

[6] = qHTS of pediatric cancer cell lines to identify multiple opportunities for drug repurposing: Primary screen for BT-37 cells (AID 1347094); also: potency is read from the fitted curve at half-maximal effect;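 as to activity change, negative = cytotoxic: series mostly up to about 57 µM; plate controls were DMSO for no effect and bortezomib for full effect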
Summary of the method: (§2)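 Quantitative HTS format: each compound titrated (MIPE 11 points from 0.78 nM, NPC 8 points from 0.59 nM) onto cells plated 5 hours earlier. After 48 h at 37 degrees C, CellTiter-Glo luminescence was recorded.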

[7] = qHTS of pediatric cancer cell lines to identify multiple opportunities for drug repurposing: Primary screen for NB-EBc1 cells (AID 1347095); also: potency is read from the fitted curve at half-maximal effect;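 as to activity change, negative = cytotoxic: plate controls were DMSO neutral control for no effect and bortezomib for full effect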
Summary of the method: as §2

[8] = qHTS of pediatric cancer cell lines to identify multiple opportunities for drug repurposing: Primary screen for U-2 OS cells (AID 1347096); also: nearly all actives have a fitted effect of over 50% in size; also: potency is read from the fitted curve at half-maximal effect;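 as to activity change, negative = cytotoxic: plate controls were DMSO wells for no effect and bortezomib positive control wells for full effect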
Summary of the method: (§3)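 Viability after 48 h compound treatment at 37C, 500-1,000 cells/well, read as ATP luminescence with CellTiter-Glo. Primary screens used 11-point (MIPE, 0.78 nM-46 µM) or 8-point (NPC, 0.59 nM-46 µM) final concentrations; follow-up screens used 11-point dilutions.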

[9] = qHTS of pediatric cancer cell lines to identify multiple opportunities for drug repurposing: Primary screen for Saos-2 cells (AID 1347097); also: nearly all actives have a fitted effect of over 40% in size; also: potency is read from the fitted curve at half-maximal effect; as to activity change, negative = cytotoxic: % is scaled to controls: 0 for no effect and ±100 for the full control effect
Summary of the method: as §2

[10] = qHTS of pediatric cancer cell lines to identify multiple opportunities for drug repurposing: Primary screen for SK-N-SH cells (AID 1347098); also: nearly all actives have a fitted effect of over 65% in size; also: potency is read from the fitted curve at half-maximal effect
Summary of the method: (§4)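 Cells (500-1,000/well) rested 5 h, then received compounds for 48 h; metabolically active cells were measured by CellTiter-Glo luminescence. Final concentrations spanned up to 46 µM (MIPE, 11-point) or 0.59 nM-46 µM (NPC, 8-point) in primary screens, 11-point in follow-ups.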

[11] = qHTS of pediatric cancer cell lines to identify multiple opportunities for drug repurposing: Primary screen for NB1643 cells (AID 1347099);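 also: plate controls were DMSO neutral control for no effect and bortezomib positive control for full effect; nearly all actives have a fitted effect of over 50% in size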
Summary of the method: as §2

[12] = qHTS of pediatric cancer cell lines to identify multiple opportunities for drug repurposing: Primary screen for LAN-5 cells (AID 1347100); also: potency is read from the fitted curve at half-maximal effect;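 as to activity change, negative = cytotoxic: plate controls were DMSO neutral control for no effect and bortezomib positive control for full effect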
Summary of the method: as §3

[13] = qHTS of pediatric cancer cell lines to identify multiple opportunities for drug repurposing: Primary screen for BT-12 cells (AID 1347101); also: nearly all actives have a fitted effect of over 25% in size; also: potency is read from the fitted curve at half-maximal effect;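 as to activity change, negative = cytotoxic: plate controls were DMSO for no effect and bortezomib positive control for full effect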
Summary of the method: as §4

[14] = qHTS of pediatric cancer cell lines to identify multiple opportunities for drug repurposing: Primary screen for Rh18 cells (AID 1347102); also: nearly all actives have a fitted effect of over 65% in size; also: potency is read from the fitted curve at half-maximal effect
Summary of the method: as §3

[15] = qHTS of pediatric cancer cell lines to identify multiple opportunities for drug repurposing: Primary screen for OHS-50 cells (AID 1347103); also: nearly all actives have a fitted effect of over 40% in size; also: potency is read from the fitted curve at half-maximal effect;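 as to activity change, negative = cytotoxic: plate controls were DMSO neutral control for no effect and bortezomib positive control for full effect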
Summary of the method: as §4

[16] = target: T1, Tyrosine-protein phosphatase non-receptor type substrate 1 (Homo sapiens) + Leukocyte surface antigen CD47 (Homo sapiens) (UniProt P78324+Q08722); assay: CD47-SIRPalpha protein protein interaction - LANCE assay qHTS validation (AID 1347057; active = well fitted curve in the direction sought with a large enough effect in the signal ratio, with a control signal flat, not every such curve was filed as active; the % refers to the signal ratio; also: series mostly up to about 38 µM; 0% is about no effect)
Summary of the method: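 Inhibition of soluble CD47/SIRPalpha ectodomain association by titrated compounds, measured as 665/615 nm time-resolved FRET ratio after sequential 30 min room-temperature incubations.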

[17] = target: T1, Tyrosine-protein phosphatase non-receptor type substrate 1 (Homo sapiens) + Leukocyte surface antigen CD47 (Homo sapiens); assay: CD47-SIRPalpha protein protein interaction - HTRF assay qHTS validation (AID 1347058; active = well fitted curve in the direction sought with a large enough effect in the signal ratio, not every such curve was filed as active; the % refers to the signal ratio; also: series mostly up to about 38 µM; 0% is about no effect)
Summary of the method: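 Soluble extracellular domains (6His-CD47, Avi-tag-biotinylated SIRPalpha) in PBS pH 7.4 with 0.05% IGEPAL CA-630. Compounds were preincubated 30 min at RT with CD47 and anti-His-Eu, then SIRPalpha and SAV-XL665 were added. TR-FRET 665/615 ratio.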

[18] = target: T1, Tyrosine-protein phosphatase non-receptor type substrate 1 (Homo sapiens) + Leukocyte surface antigen CD47 (Homo sapiens); assay: CD47-SIRPalpha protein protein interaction - Alpha assay qHTS validation (AID 1347059);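 also: bead proximity luminescence from CD47 binding SIRPalpha after compound preincubation with SIRPalpha; % is scaled to controls: 0 for no effect and ±100 for the full control effect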
Summary of the method: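 SIRPalpha-biotin 25 nM + cpd, 30 min RT, dark; add CD47-His 12.5 nM, 30 min; add Ni-NTA/SAV beads 10 ug/mL, 30 min; AlphaScreen. Buffer PBS pH 7.4 + 0.05% IGEPAL CA-630. Non-biotinylated SIRPalpha as control inhibitor.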

[19] = target: Parathyroid hormone/parathyroid hormone-related peptide receptor (Homo sapiens) (UniProt Q03431); assay: qHTS for PTHR1 Agonists: Optimization Screen against the NCGC LOPAC library (AID 1347079);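 also: GloSensor cAMP luminescence in HEK-293 GP2 cells expressing human PTHR1 with IBMX; 0% is about no effect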
Summary of the method: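 HEK-293 GP2 cells, PTHR1 + GloSensor cAMP; 3000 cells/well, o/n. Luciferin + IBMX 0.5mM each (stock), 1 hr 37C. Cpd titration, 1 hr 37C. Lum after 15 min RT. Ctrl M-PTH(1-15) top 10uM.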

[20] = qHTS of pediatric cancer cell lines to identify multiple opportunities for drug repurposing: Primary screen for RD cells (AID 1347104); also: nearly all actives have a fitted effect of over 55% in size;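 as to activity change, negative = cytotoxic: plate controls were DMSO for no effect and bortezomib for full effect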
Summary of the method: as §2

T1 sequence (P78324 whole entry, looked up, the tested form may be a part): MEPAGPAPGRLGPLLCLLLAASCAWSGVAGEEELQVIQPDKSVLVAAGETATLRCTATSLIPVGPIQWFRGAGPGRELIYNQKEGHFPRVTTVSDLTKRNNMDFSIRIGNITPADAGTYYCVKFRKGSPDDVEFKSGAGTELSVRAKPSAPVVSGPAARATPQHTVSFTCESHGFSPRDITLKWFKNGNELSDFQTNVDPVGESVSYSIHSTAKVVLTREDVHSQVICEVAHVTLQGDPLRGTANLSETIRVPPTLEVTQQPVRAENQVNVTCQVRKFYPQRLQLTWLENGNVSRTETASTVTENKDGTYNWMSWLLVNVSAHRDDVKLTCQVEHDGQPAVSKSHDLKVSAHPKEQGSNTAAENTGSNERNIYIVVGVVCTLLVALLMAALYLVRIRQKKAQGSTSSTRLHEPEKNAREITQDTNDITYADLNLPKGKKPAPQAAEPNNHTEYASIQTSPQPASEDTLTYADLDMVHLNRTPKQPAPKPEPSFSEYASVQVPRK
T1 sequence (Q08722 whole entry, looked up, the tested form may be a part): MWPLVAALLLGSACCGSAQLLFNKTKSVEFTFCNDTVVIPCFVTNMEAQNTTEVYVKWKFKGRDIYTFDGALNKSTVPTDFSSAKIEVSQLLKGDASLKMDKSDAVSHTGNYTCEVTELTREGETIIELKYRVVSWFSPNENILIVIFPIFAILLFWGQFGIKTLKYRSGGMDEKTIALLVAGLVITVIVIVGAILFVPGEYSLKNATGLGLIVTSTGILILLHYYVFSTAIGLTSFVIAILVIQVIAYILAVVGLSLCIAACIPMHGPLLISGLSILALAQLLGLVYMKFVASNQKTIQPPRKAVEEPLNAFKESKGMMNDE
Parathyroid hormone/parathyroid hormone-related peptide receptor (Homo sapiens), sequence (Q03431 whole entry, looked up): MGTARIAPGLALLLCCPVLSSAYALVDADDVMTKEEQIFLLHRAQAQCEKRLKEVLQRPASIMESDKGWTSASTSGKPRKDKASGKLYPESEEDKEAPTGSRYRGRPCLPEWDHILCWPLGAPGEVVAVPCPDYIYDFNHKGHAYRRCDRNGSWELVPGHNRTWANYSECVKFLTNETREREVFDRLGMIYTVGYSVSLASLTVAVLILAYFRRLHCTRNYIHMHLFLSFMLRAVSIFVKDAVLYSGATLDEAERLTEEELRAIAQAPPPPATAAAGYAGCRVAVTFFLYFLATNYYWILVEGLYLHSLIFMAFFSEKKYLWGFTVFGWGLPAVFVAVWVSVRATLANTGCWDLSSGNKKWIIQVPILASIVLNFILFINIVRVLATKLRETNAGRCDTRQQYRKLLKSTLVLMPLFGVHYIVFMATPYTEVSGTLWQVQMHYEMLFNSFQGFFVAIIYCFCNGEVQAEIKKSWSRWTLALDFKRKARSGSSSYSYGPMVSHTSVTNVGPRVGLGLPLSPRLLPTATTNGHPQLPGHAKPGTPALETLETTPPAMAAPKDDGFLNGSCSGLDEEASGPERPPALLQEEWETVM

NC[C@H]1O[C@H](O[C@H]2[C@H](O[C@@H]3O[C@H](CO)[C@@H](O)[C@H]3O)C(O)[C@H](N)C[C@@H]2N)[C@H](N)[C@@H](O)[C@@H]1O (stereo partly specified)
inactive: activity change, negative = cytotoxic [1] 6.72% [at 9.17 µM] | activity change, negative = cytotoxic [2] 6.37% [at 9.22 µM] | activity change, negative = cytotoxic [3] 15.5% [at 9.22 µM] | activity change, negative = cytotoxic [4] -0.207% [at 9.22 µM] | activity change, negative = cytotoxic [5] -3.87% [at 9.22 µM] | activity change, negative = cytotoxic [6] 10.7% [at 11.5 µM] | activity change, negative = cytotoxic [7] 28.9% [at 9.22 µM] | activity change, negative = cytotoxic [8] 11.5% [at 9.22 µM] | activity change, negative = cytotoxic [9] -4.84% [at 9.22 µM] | activity change, negative = cytotoxic [10] 19.9% [at 11.4 µM] | activity change, negative = cytotoxic [11] 0% [at 9.22 µM] | activity change, negative = cytotoxic [12] 25.3% [at 9.22 µM] | activity change, negative = cytotoxic [13] 7.42% [at 11.5 µM] | activity change, negative = cytotoxic [14] 31.2% [at 9.22 µM] | activity change, negative = cytotoxic [15] 7.33% [at 11.5 µM]

CC(CCc1ccccc1)NCC(O)c1ccc(O)c(C(N)=O)c1 (stereo unspecified)
inactive: outcome [16] | outcome [17] | Potency [18] | outcome [19]

COc1cc(NS(C)(=O)=O)ccc1Nc1c2ccccc2nc2ccccc12
inactive: outcome [19]

CNC(=O)CN(CCN(CCN(CC(=O)[O-])CC(=O)NC)CC(=O)[O-])CC(=O)[O-].O.[Gd+3]
inactive: Potency [1] | Potency [2] | Potency [3] | Potency [4] | Potency [5] | Potency [6] | Potency [7] | Potency [8] | Potency [9] | Potency [10] | Potency [11] | Potency [12] | Potency [13] | Potency [14] | Potency [15] | Potency [20]

CCCn1c(=O)[nH]c(=O)c2[nH]cnc21
inactive: outcome [16] | outcome [17] | Potency [18] | outcome [19]

CN1C2CCC1CC(OC(=O)c1c[nH]c3ccccc13)C2 (stereo unspecified)
inactive: outcome [16] | outcome [17] | Potency [18] | outcome [19]

C[N+]1(CCCCC[N+]2(C)CCCC2)CCCC1
inactive: outcome [16] | outcome [17] | Potency [18] | outcome [19]

C[C@@H]1C[C@H]2[C@@H]3C[C@H](F)C4=CC(=O)C(Cl)=C[C@]4(C)[C@@]3(F)[C@@H](O)C[C@]2(C)[C@@]1(O)C(=O)CO
inactive: Potency [1] | Potency [2] | Potency [3] | Potency [4] | Potency [5] | Potency [6] | Potency [7] | Potency [8] | Potency [9] | Potency [10] | Potency [11] | Potency [12] | Potency [13] | Potency [14] | Potency [15] | Potency [20]

CCCCC(CC)CN=C(N)NC(N)=NCCCCCCN=C(N)NC(N)=NCC(CC)CCCC (stereo unspecified)
active: Potency [1] 21 µM | Potency [2] 8.41 µM | Potency [3] 1.06 µM | Potency [4] 1.68 µM | Potency [5] 5.31 µM | Potency [6] 9.78 µM | Potency [7] 10.6 µM | Potency [8] 21.1 µM | Potency [9] 9.44 µM | Potency [10] 4.33 µM | Potency [12] 5.31 µM | Potency [13] 2.46 µM | Potency [14] 8.41 µM | Potency [15] 4.37 µM | Potency [20] 5.96 µM

COc1c2occc2c(OC)c2c(=O)cc(C)oc12
inactive: Potency [1] | Potency [2] | Potency [3] | Potency [4] | Potency [5] | Potency [6] | Potency [7] | Potency [8] | Potency [9] | Potency [10] | Potency [11] | Potency [12] | Potency [13] | Potency [15] | Potency [20]

Cc1ncc(CSSCc2cnc(C)c(O)c2CO)c(CO)c1O
inactive: Potency [1] | Potency [2] | Potency [3] | Potency [4] | Potency [5] | Potency [6] | Potency [7] | Potency [8] | Potency [9] | Potency [10] | Potency [11] | Potency [12] | Potency [13] | Potency [14] | Potency [15] | Potency [20]

CC(=O)[C@H]1CC[C@H]2[C@@H]3C[C@H](C)C4=CC(=O)CC[C@]4(C)[C@H]3[C@@H](O)C[C@]12C
inactive: Potency [1] | Potency [2] | Potency [3] | Potency [4] | Potency [5] | Potency [6] | Potency [7] | Potency [8] | Potency [9] | Potency [10] | Potency [11] | Potency [12] | Potency [20]

CC(=O)OCC(=O)[C@@]1(O)[C@H](C)C[C@H]2[C@@H]3CCC4=CC(=O)C=C[C@]4(C)[C@@]3(F)[C@@H](O)C[C@@]21C
inactive: Potency [1] | Potency [2] | Potency [3] | Potency [4] | Potency [5] | Potency [6] | Potency [7] | Potency [8] | Potency [9] | Potency [10] | Potency [11] | Potency [12] | Potency [13] | Potency [14] | Potency [15] | Potency [20]

C[C@H](CCC(=O)O)[C@H]1CC[C@H]2[C@@H]3C(=O)C[C@@H]4CC(=O)CC[C@]4(C)[C@H]3CC(=O)[C@]12C
inactive: Potency [1] | Potency [2] | Potency [3] | Potency [4] | Potency [5] | Potency [6] | Potency [7] | Potency [8] | Potency [9] | Potency [10] | Potency [11] | Potency [12] | Potency [13] | Potency [15] | Potency [20]

CC(Cc1ccccc1)(NC(=O)CN)c1ccccc1 (stereo unspecified)
inactive: Potency [1] | Potency [2] | Potency [3] | Potency [4] | Potency [5] | Potency [6] | Potency [7] | Potency [8] | Potency [9] | Potency [10] | Potency [11] | Potency [12] | Potency [13] | Potency [14] | Potency [20]

CC(=O)OCC(=O)[C@@]1(O)CC[C@H]2[C@@H]3CCC4=CC(=O)C=C[C@]4(C)[C@H]3[C@@H](O)C[C@@]21C
inactive: Potency [1] | Potency [2] | Potency [3] | Potency [4] | Potency [5] | Potency [6] | Potency [7] | Potency [8] | Potency [9] | Potency [10] | Potency [11] | Potency [12] | Potency [13] | Potency [14] | Potency [20]

O=C1c2ccccc2C(=O)C1c1ccccc1
inactive: Potency [1] | Potency [2] | Potency [3] | Potency [4] | Potency [5] | Potency [6] | Potency [7] | Potency [8] | Potency [9] | Potency [10] | Potency [11] | Potency [12] | Potency [13] | Potency [14] | Potency [15] | Potency [20]

CCOC(=O)c1cccc(N)c1
inactive: Potency [1] | Potency [2] | Potency [3] | Potency [4] | Potency [5] | Potency [6] | Potency [7] | Potency [8] | Potency [9] | Potency [10] | Potency [11] | Potency [12] | Potency [13] | Potency [14] | Potency [15] | Potency [20]
